Measured values reported in PubChem BioAssay (NCATS).
“And” between values parts separate entries of the source, which are not always exact repeats. Equal values may be shown once. Inconclusive results are not listed. The source made the active and inactive calls. Unless noted, the call rests on the fitted dose curve; in most records, active means well fitted curve in the direction sought with a large enough effect; inconclusive means small, poorly fitted or top-dose-only effect, or another doubt; inactive means no such curve, though single readings can be large; an effect the other way counts as inactive or inconclusive.

Key:
[1] = target: Lysosomal acid glucosylceramidase (Homo sapiens) (UniProt P04062); experiment: Glucocerebrosidase-p2 (AID 348; in the data active means potency below about 10 µM; further: potency means the concentration at half of the fitted maximal effect); conditions: purified GBA, blue fluorogenic substrate, 40 min
Chain of Lysosomal acid glucosylceramidase (Homo sapiens) (P04062 whole entry, looked up): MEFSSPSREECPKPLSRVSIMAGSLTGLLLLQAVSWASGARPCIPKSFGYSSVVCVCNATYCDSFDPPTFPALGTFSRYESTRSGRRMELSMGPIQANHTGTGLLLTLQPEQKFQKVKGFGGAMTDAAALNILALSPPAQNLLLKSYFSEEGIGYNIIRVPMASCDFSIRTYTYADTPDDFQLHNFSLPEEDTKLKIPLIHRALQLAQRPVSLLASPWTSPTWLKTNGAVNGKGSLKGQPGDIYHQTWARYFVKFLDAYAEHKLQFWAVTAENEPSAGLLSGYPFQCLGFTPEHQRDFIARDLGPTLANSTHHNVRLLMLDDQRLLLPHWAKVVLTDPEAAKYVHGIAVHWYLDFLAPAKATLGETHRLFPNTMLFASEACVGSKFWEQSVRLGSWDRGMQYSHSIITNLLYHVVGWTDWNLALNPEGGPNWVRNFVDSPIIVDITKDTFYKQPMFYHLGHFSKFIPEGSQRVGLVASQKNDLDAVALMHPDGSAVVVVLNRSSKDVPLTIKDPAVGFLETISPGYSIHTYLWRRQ
Outline: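 Compounds titrated from 0.6 nM upwards against 0.2 nM enzyme in pH 5.9 citric acid/KH2PO4, taurocholate, tween-20; blue fluorogenic substrate 80 uM, 40 min room temperature, stopped and read Ex 365/Em 440 for AC50.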

[2] = Stat Signaling Pathway (AID 446; active means well fitted curve in either direction with a large enough effect, not every such curve was filed as active;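 further: ME-180 cervical cancer cells given 40 pM IL-6 alongside compound; SIE-controlled beta-lactamase reporter measured as 460/530 nm FRET emission ratio; on the % scale 0 is the no-effect control and ±100 the full control effect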); conditions: ME-180 SIE beta-lactamase reporter, IL-6 stimulated, 5 h; at 7.69 µM (top of the series) unless noted
Outline: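 ME-180 cells carrying a SIE-driven beta-lactamase reporter are stimulated with 40 pM IL-6 for 5 h at 37C in the presence of compound. The 460/530 nm FRET substrate ratio is read after 2.5 h at RT. Data are normalised to 300 pM IL-6 and to 125 nM JAK inhibitor controls.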

[3] = target: Glucocorticoid receptor (Homo sapiens) (UniProt P04150); experiment: GR-EFC Redistribution (AID 451; calls by dose curve; further: potency means the concentration at half of the fitted maximal effect); conditions: CHO-K1 GR-EFC translocation, beta-gal luminescence, 2 h
Chain of Glucocorticoid receptor (Homo sapiens) (P04150 whole entry, looked up, the tested form may be a part): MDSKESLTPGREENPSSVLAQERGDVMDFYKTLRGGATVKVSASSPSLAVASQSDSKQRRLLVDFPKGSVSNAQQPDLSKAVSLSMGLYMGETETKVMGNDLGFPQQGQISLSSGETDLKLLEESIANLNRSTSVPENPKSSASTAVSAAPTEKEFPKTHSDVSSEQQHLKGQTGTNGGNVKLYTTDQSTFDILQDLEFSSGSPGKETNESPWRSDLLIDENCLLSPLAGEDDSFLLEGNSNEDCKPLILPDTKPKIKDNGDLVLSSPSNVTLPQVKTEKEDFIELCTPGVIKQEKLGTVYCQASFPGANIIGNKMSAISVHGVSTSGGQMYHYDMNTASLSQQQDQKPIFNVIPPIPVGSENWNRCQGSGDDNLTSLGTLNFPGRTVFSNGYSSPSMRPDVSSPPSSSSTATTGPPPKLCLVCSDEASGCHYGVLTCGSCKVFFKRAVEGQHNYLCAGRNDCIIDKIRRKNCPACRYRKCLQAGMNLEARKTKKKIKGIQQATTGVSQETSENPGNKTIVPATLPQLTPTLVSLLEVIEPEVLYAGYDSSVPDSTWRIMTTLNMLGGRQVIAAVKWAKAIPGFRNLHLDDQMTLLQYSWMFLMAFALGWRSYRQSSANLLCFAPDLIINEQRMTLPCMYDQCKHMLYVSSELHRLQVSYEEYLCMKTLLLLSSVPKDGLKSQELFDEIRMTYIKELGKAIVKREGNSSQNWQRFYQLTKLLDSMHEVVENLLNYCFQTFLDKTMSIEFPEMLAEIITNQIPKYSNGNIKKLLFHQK
Outline: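 CHO-K1 cells expressing nuclear EA and GR-ED fragments of b-gal; compounds titrated up to 46 uM final, 2 h at 37 C. GR nuclear translocation read as complemented b-gal luminescence after 1 h RT detection.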

[4] = Primary qHTS for small molecule stabilizers of the endoplasmic reticulum resident proteome: Secreted ER Calcium Modulated Protein (SERCaMP) assay (AID 1508630); conditions: SH-SY5Y GLuc-SERCaMP (Gaussia luciferase released on ER calcium loss) secretion, thapsigargin, luminescence; series mostly up to 38.4 µM; further: on the % scale 0 is the no-effect control and ±100 the full control effect
Outline: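 GLuc-SERCaMP-expressing SH-SY5Y cells, pretreated 16 h with compound, are challenged with thapsigargin to empty ER calcium stores; after 4 h, coelenterazine is added directly to the medium and luminescence is imaged.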

[5] = NFAT Signaling Pathway (AID 444; active means well fitted curve in either direction with a large enough effect, not every such curve was filed as active;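 further: carbachol stimulus at about its EC50 of 1 µM final; on the % scale 0 is the no-effect control and ±100 the full control effect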); conditions: Jurkat NFAT-bla M1, carbachol, beta-lactamase ratio, 5 h; at 7.69 µM (top of the series) unless noted
Outline: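 Jurkat cells with NFAT-driven β-lactamase reporter and co-expressed M1 receptor, stimulated with carbachol (final 1 uM, ~EC50), compound titration, 5 h at 37 °C. CCF4 loaded 1 h at RT; 460/530 nm ratio gave %activity and AC50.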

[6] = target: Glucocorticoid receptor (Homo sapiens) (UniProt P04150); experiment: GR-GFP Redistribution (AID 450;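 active means compounds whose dose series gives a full or clear partial fitted curve of increased nuclear translocation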; further: potency means the concentration at half of the fitted maximal effect); conditions: U2OS GR-GFP nuclear translocation, laser cytometry, 2 h
[7] = target: Mitogen-activated protein kinase 10 (Mus musculus) (UniProt Q61831); experiment: JNK3 AlphaScreen Assay (AID 530; active means well fitted curve in either direction with a large enough effect, not every such curve was filed as active;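 further: kinase came from lysate of stimulated human HepG2 cells; signal reports phosphorylation of biotinylated GST-cJun 1-79 at Ser73 with 10 µM ATP; on the % scale 0 is the no-effect control and ±100 the full control effect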); conditions: JNK3 lysate, c-Jun phosphorylation; series mostly up to 57.1 µM
Outline: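 qHTS format: compounds tested as titrations against IL-1beta/TNF-alpha-activated HepG2 lysate JNK3 with biotin-GST-cJun substrate and 10 uM ATP at room temperature. Loss of anti-phospho-cJun AlphaScreen signal indicates inhibition.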

[8] = target: 3',5'-cyclic-AMP phosphodiesterase 4B (Homo sapiens) (UniProt Q07343); experiment: qHTS Assay for Inhibitors of PDE-IV (AID 607; active means well fitted activation curve with a large enough effect in the main read-out, with a control signal flat, not every such curve was filed as active; further: % of control where 0% means no effect); conditions: HEK293 ACTOne CNG channel cells, membrane potential fluorescence; series mostly up to 22.9 µM
Chain of 3',5'-cyclic-AMP phosphodiesterase 4B (Homo sapiens) (Q07343 whole entry, looked up): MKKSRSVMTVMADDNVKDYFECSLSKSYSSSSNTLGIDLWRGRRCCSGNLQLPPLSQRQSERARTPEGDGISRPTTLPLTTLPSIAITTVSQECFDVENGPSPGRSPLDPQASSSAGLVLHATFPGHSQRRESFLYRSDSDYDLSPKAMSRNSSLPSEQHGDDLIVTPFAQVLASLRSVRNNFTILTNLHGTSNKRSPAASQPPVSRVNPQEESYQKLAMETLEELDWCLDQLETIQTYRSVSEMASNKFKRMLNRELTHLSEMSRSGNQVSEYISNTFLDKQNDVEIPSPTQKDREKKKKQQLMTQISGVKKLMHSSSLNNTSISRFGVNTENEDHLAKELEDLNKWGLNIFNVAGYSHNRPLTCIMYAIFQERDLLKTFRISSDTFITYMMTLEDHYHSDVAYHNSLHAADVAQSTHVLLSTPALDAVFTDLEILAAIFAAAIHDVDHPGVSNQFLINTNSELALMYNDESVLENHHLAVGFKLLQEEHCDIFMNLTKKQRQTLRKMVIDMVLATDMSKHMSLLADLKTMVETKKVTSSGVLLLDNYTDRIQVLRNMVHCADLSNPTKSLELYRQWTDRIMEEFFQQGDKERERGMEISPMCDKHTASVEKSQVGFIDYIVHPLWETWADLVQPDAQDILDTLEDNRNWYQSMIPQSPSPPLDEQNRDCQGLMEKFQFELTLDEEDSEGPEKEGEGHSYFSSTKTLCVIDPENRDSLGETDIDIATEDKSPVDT
Outline: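 HEK293 ACTOne cells with CNG channel (1000/well), endogenous PDE4; membrane potential dye, compounds up to 22.9 uM final. Fluorescence Ex 535/Em 590; RO 20-1724 (100 uM final) as reference.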

[9] = Confirmation and Secondary Assay for Modulators of Hemoglobin Beta Chain Splicing at IVS2 654 locus (AID 910); conditions: HeLa EGFP-654 splicing reporter, GFP fluorescence, 48 h; series mostly up to 38.3 µM;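 further: HeLa cells stably carrying EGFP split by mutant beta-globin IVS2-654 intron; % of control where 0% means no effect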
Outline: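 HeLa cells stably expressing EGFP interrupted by β-globin IVS2-654 intron, seeded overnight in Opti-MEM/2% FCS, then treated 2 days at 37 °C. Restored splicing read as total peak GFP intensity per well by laser scanning cytometry (488 nm excitation, 500–520 nm emission); 500 nM antisense PNA as control.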

[10] = AP1 Signaling Pathway (AID 357; active means well fitted curve in either direction with a large enough effect, not every such curve was filed as active); conditions: ME-180 (cervical carcinoma) AP-1-bla reporter, EGF-induced, beta-lactamase ratio, 5 h; at 7.69 µM (top of the series) unless noted
Outline: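 Titration-series screen for positive or negative modulators of EC50 EGF-induced signaling in ME-180 cells carrying an AP-1-driven beta-lactamase reporter. After 5 hours at 37 degrees Celsius, CCF4 460nm/530nm emission ratio gave %Activity; AC50 values derived.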

[11] = target: Cytochrome P450 1A2 (Homo sapiens) (UniProt P05177); experiment: p450-cyp1a2 (AID 410; calls by dose curve; further: potency means the concentration at half of the fitted maximal effect;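 on activity change, negative = inhibition: -100% = full effect of reference inhibitor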); conditions: recombinant CYP1A2, luciferin-ME demethylation, luminescence; series mostly up to 57 µM
Chain of Cytochrome P450 1A2 (Homo sapiens) (P05177 whole entry, looked up): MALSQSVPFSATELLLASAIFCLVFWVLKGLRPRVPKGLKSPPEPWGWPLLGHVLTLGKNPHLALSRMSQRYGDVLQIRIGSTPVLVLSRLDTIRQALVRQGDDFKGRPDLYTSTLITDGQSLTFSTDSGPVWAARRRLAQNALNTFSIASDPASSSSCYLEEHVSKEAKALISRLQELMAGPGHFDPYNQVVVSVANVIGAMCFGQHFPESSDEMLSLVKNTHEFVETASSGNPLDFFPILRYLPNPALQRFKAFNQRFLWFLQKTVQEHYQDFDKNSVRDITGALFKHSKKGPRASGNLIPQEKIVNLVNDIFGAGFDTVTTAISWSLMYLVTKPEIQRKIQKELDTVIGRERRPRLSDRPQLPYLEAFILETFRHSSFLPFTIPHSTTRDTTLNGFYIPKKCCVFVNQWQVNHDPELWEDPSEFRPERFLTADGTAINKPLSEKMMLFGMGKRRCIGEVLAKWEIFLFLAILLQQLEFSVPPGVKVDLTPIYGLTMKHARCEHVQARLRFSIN
Outline: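 Inhibition was calculated relative to 57 uM furafylline (full inhibition). The reaction used human CYP1A2 at 20nM with Luciferin-ME at its Km, 100uM, driven by an NADPH-regenerating system for 60 min at room temperature.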

[12] = target: Cytochrome P450 3A4 (Homo sapiens) (UniProt P08684); experiment: qHTS Assay for Inhibitors and Substrates of Cytochrome P450 3A4 (AID 884); conditions: recombinant CYP3A4, Luciferin-PPXE luminescence; series mostly up to 57.1 µM; further: nearly all actives have a fitted effect of over 50% in size; further: potency means the concentration at half of the fitted maximal effect
Chain of Cytochrome P450 3A4 (Homo sapiens) (P08684 whole entry, looked up): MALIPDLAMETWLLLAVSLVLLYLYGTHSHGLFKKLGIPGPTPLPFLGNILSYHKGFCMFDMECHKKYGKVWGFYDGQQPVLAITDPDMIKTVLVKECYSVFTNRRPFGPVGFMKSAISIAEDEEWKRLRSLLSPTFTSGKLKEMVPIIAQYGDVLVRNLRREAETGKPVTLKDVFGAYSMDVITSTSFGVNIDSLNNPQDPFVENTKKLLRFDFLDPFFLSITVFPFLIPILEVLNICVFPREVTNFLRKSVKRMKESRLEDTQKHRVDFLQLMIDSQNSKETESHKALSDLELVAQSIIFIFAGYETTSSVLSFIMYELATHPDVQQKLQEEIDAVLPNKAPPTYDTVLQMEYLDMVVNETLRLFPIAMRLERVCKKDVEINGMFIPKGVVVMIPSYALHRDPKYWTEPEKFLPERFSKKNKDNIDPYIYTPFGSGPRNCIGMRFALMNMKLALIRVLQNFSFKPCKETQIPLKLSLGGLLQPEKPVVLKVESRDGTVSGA
Outline: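 20 nM human CYP3A4 with 25 uM Luciferin-PPXE (at KM) in 200 mM KPO4, preincubated 10 min with compound; NADPH regeneration started a 60 min RT reaction. Luciferin detected by luminescence, normalized to 57 uM ketoconazole as full inhibition.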

[13] = target: Cytochrome P450 3A4 (Homo sapiens) (UniProt P08684); experiment: qHTS Assay for Activators of Cytochrome P450 3A4 (AID 885); conditions: recombinant CYP3A4, Luciferin-PPXE luminescence, 60 min; series mostly up to 57.1 µM; further: nearly all actives have a fitted effect of over 65% in size
Outline: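 Human CYP3A4 (20 nM) with Luciferin-PPXE at 25 uM (its KM) in 200 mM KPO4; 10 min compound preincubation, then NADPH regeneration and 60 min reaction at RT. Luciferin read by luminescence; normalized to 57 uM ketoconazole full inhibition.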

[14] = Confirmation and Secondary Assay for Modulators of Hemoglobin Beta Chain Splicing at IVS2 705 locus (AID 930); conditions: HeLa EGFP-705 splicing reporter, GFP fluorescence, 48 h; series mostly up to 38.3 µM;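 further: HeLa cells stably expressing the EGFP-705 splicing reporter; GFP fluorescence per well restored by corrected splicing of the IVS2-705 intron in EGFP; % of control where 0% means no effect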
Outline: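 Per-well GFP, captured at 1 x 8 µm resolution with 488 nm excitation, served as the read-out for HeLa EGFP-705 cells incubated 2 days with test compound versus DMSO.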

[15] = qHTS Assay for Lipid Storage Modulators (AID 1519; calls by dose curve); conditions: Drosophila S3 cells, BODIPY lipid droplet/cell ratio, laser cytometry, cells loaded with oleic acid
Outline: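 Cells seeded at 5,000 per well were treated with compounds over a concentration series and loaded with oleic acid (400 uM, as added). Lipid droplet fluorescence (488 nm excitation, 500-530 nm channel) was read by laser-scanning cytometry and normalized to 20 uM Triacsin C.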

[16] = target: Rap guanine nucleotide exchange factor 3 (Homo sapiens) (UniProt O95398); experiment: Confirmatory qHTS for agonist of cAMP-regulated guanine nucleotide exchange factor 3 (EPAC1) (AID 1645881); conditions: EPAC1 Rap1B BODIPY-GDP exchange fluorescence; series mostly up to 154 µM;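 further: EPAC1 catalysed release of BODIPY-GDP from Rap1B seen as fluorescence loss; 100% = effect of cAMP agonist control; nearly all actives have a fitted effect of over 75% in size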
Chain of Rap guanine nucleotide exchange factor 3 (Homo sapiens) (O95398 whole entry, looked up): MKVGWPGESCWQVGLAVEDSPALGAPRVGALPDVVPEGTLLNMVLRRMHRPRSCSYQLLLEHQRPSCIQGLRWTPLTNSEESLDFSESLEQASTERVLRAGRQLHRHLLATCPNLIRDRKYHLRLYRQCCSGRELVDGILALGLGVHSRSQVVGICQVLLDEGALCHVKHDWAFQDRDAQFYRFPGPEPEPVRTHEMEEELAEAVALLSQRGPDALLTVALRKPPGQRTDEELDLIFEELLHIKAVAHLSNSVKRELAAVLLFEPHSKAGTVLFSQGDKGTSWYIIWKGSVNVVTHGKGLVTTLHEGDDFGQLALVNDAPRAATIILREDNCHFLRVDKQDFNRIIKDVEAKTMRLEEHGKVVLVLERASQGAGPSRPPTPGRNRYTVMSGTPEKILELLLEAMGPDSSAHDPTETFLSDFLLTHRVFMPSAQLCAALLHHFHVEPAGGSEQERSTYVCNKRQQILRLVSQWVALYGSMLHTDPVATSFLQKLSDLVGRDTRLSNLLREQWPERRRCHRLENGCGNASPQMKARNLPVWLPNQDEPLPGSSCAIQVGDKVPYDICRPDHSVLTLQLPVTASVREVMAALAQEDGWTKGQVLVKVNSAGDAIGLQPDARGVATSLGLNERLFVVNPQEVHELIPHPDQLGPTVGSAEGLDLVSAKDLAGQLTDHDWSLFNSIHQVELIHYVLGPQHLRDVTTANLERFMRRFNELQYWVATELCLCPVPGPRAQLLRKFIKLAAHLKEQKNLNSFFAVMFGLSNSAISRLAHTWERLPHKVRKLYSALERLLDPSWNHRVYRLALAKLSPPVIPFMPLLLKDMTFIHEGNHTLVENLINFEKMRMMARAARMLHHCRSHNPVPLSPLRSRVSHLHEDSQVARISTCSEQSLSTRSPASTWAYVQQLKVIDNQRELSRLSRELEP

[17] = target: Ubiquitin carboxyl-terminal hydrolase 1 (Homo sapiens) (UniProt O94782); experiment: Inhibitors of USP1/UAF1: Pilot qHTS (AID 504865); conditions: purified USP1/UAF1, Ub-rhodamine cleavage fluorescence; series mostly up to 54.9 µM;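 further: rhodamine fluorescence freed from ubiquitin-rhodamine substrate followed over time; top concentration of the series differs between compounds; on the % scale 0 is the no-effect control and ±100 the full control effect; nearly all actives have a fitted effect of over 35% in size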
Chain of Ubiquitin carboxyl-terminal hydrolase 1 (Homo sapiens) (O94782 whole entry, looked up): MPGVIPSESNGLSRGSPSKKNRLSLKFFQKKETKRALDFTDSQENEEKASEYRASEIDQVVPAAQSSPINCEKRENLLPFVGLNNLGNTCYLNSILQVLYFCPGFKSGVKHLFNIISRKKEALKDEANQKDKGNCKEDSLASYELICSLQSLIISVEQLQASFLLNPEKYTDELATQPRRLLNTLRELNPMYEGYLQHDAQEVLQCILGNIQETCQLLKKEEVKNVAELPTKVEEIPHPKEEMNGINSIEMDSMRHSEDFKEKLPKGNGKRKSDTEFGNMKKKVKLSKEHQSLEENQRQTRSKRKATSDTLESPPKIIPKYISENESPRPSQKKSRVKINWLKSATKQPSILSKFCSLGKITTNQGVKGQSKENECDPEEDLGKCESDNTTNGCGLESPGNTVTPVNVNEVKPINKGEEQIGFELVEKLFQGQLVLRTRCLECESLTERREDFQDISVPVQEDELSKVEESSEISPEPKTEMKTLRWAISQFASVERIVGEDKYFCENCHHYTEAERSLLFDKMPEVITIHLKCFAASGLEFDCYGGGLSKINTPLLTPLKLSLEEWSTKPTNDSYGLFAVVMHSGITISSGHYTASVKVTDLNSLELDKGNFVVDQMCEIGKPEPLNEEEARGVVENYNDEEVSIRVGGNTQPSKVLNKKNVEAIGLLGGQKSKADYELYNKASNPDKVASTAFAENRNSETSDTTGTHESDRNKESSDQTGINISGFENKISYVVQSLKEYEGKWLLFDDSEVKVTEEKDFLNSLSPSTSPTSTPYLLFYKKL
Outline: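 Kinetic fluorescence assay: 1nM USP1/UAF1, 15 min compound preincubation, then 150nM Ub-Rho; 480/540 nm.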

[18] = target: Dual specificity protein kinase CLK4 (Homo sapiens) (UniProt Q9HAZ1); experiment: qHTS Assay for Inhibitors of CDC-like Kinase 4 (ADP-Glo Assay) (AID 1771); conditions: recombinant CLK4, ADP-Glo luminescence; series mostly up to 80 µM; further: potency means the concentration at half of the fitted maximal effect; nearly all actives have a fitted effect of over 70% in size
Outline: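 Kinase reaction: Clk4 at 25 nM, RS repeat peptide substrate at 100 uM, ATP at 1 uM, 1 hr, room temperature. Product ADP detected as luciferase signal via ADP-Glo.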

[19] = measured here: cell count channel max response
[20] = measured here: lipid channel max response

COc1ccc(C(=O)N2CCC3(CCN(C(=O)Nc4cccc(C#N)c4)CC3)CC2)cc1
inactive: Potency [1] > 11.4 µM | activity, negative = inhibition [2] -23.9% | Potency [3] > 46 µM | outcome [4]

Cc1cnc(CNc2ncnc3ccc(-c4ccccc4C#N)cc23)cn1
inactive: Potency [1] > 11.4 µM | activity change, negative = inhibition [5] 0.584% | activity, negative = inhibition [2] -10.7% | Potency [6] > 46 µM | Potency [3] > 46 µM | Potency [7] | Potency [8] | Potency [9] | outcome [4]

O=C(c1ccco1)N1CCC2(CCCN(c3cccc(-c4ccccc4)c3)C2)CC1
inactive: Potency [1] > 11.4 µM | activity, negative = inhibition [2] -5.55% | Potency [3] > 46 µM | Potency [7] | outcome [4]

COc1ccccc1CNc1nc(-c2ccc(N(C)C)cc2)nc2ccccc12
active: Potency [11] 2.51 µM | Potency [12] 3.16 µM
inactive: activity change, negative = inhibition [10] 1.38% | activity change, negative = inhibition [5] -29.6% | activity, negative = inhibition [2] 20.3% | Potency [6] > 46 µM | Potency [3] > 46 µM | Potency [7] | Potency [8] | Potency [13] | outcome [14] | outcome [4]

O=C(c1cccc(F)c1)N1CCC2(CCCN(Cc3cc(C(F)(F)F)cc(C(F)(F)F)c3)C2)CC1
inactive: Potency [1] > 11.4 µM | Potency [11] | activity, negative = inhibition [2] 3.76% | Potency [3] > 46 µM | Potency [7] | Potency [8] | Potency [13] | outcome [4]

COc1ccc(Oc2ncc3ncc(=O)n(CCc4ccccc4)c3n2)cc1
active: Potency [11] 0.631 µM | Potency [12] 1.26 µM
inactive: activity change, negative = inhibition [10] -14.7% | activity change, negative = inhibition [5] -16.6% | activity, negative = inhibition [2] 3.46% | Potency [6] > 9.22 µM | Potency [3] > 46 µM | Potency [7] | Potency [13] | outcome [4]

C=CCc1ccc(OC(=O)c2ccccc2)c(OC)c1
inactive: Potency [13] | outcome [14] | activity change, negative = inhibition ([15]; at 57.5 µM (top of the series)) 6.62% | Potency [16]
active: Potency [12] 5.01 µM
5.85%: max response [15, 19]
15.6%: max response [15, 20]

O=C(c1cnccn1)N1CCC2(CCCN(Cc3ccncc3)C2)CC1
inactive: activity change, negative = inhibition [10] -12.8% | activity, negative = inhibition [2] 6.38% | Potency [3] > 46 µM | Potency [7] | Potency [8] | outcome [4]

CCCNC(=O)N1N=C(c2ccc(N)cc2)c2cc3c(cc2[C@H]1C)OCO3
active: Potency [11] 3.98 µM | Potency [12] 1.26 µM
inactive: Potency [6] > 46 µM | Potency [3] > 46 µM | Potency [13] | outcome [4]

CN(Cc1ccco1)c1ncnc2ccc(-c3ccc4c(c3)OCO4)cc12
active: Potency [11] 0.501 µM | Potency [12] 2.51 µM
inactive: Potency [1] > 11.4 µM | activity, negative = inhibition [2] -7.17% | Potency [3] > 46 µM | Potency [7] | Potency [13] | Potency [9] | outcome [14] | activity change, negative = inhibition ([15]; at 57.5 µM (top of the series)) 2.26% | Potency [16]
-9.61%: max response [15, 19]
-5.56%: max response [15, 20]

N#CCCn1c(=O)c(-c2ccc(F)cc2)nc2cnc(Oc3cccc(Cl)c3)nc21
active: Potency [11] 0.501 µM
inactive: Potency [6] > 9.22 µM | Potency [3] > 46 µM | Potency [7] | Potency [8] | outcome [4]

C=CCNC(=O)c1cc([N+](=O)[O-])cc2c(=O)[nH]c(Nc3ccc(Cl)c(Cl)c3)nc12
inactive: Potency [13] | outcome [4]

Cc1cc(C)c(S(=O)(=O)Nc2ccccc2C(F)(F)F)c(C)c1
active: Potency [11] 31.6 µM | Potency [12] 2.51 µM
inactive: Potency [6] > 46 µM | Potency [3] > 46 µM | Potency [13] | outcome [4]

C/C(=C\COc1cc(=O)[nH]c2ccccc12)CCC(O)C(C)(C)O (configuration not stated)
inactive: outcome [4]

O=c1ccc2cc(O)c(O)cc2o1
-18.9% and -8.28%: max response [15, 20]
inactive: activity change, negative = inhibition [10] 12.2% [at 17.2 µM] | activity change, negative = inhibition [5] 28.9% [at 17.2 µM] | Potency [6] > 20.6 µM | Potency [3] > 20.6 µM | Potency [7] | Potency [8] | Potency [12] | Potency [13] | Potency [9] | outcome [14] | activity change, negative = inhibition ([15]; at 25.7 µM (top of the series)) -3.37% | activity change, negative = inhibition ([15]; at 57.5 µM (top of the series)) -7.91% | Potency [17]
-16.4% and -4.98%: max response [15, 19]

COc1ccccc1CNc1ncnc2ccc(-c3ccccc3C#N)cc12
active: Potency [11] 1.26 µM | Potency [18] 7.94 µM
inactive: Potency [1] > 11.4 µM | activity change, negative = inhibition [10] -13.9% | activity change, negative = inhibition [5] 1.75% | activity, negative = inhibition [2] -23% | Potency [6] > 46 µM | Potency [3] > 46 µM | Potency [7] | Potency [13] | activity change, negative = inhibition ([15]; at 57.5 µM (top of the series)) -1.18% | Potency [17] | Potency [16]
16.4%: max response [15, 19]
14.7%: max response [15, 20]

Nc1ccc(C(=O)O)c(O)c1 (tested in a mixture with another compound)
6.65%: max response [15, 19]
22.7%: max response [15, 20]
inactive: activity change, negative = inhibition ([15]; at 57.5 µM (top of the series)) 15.3%

CN=C1N[C@H](c2ccccc2)N(c2ccccc2)S1
inactive: Potency [6] > 46 µM | Potency [3] > 46 µM | Potency [7] | Potency [13] | Potency [17] | outcome [4]
active: Potency [11] 1.26 µM

CC(C)CN1CCCC2(CCN(C(=O)c3ccco3)CC2)C1
inactive: activity change, negative = inhibition [10] -0.809% | activity, negative = inhibition [2] 2.64% | Potency [3] > 46 µM | Potency [7] | Potency [8] | Potency [13] | outcome [4]
